Among the data in PubChem BioAssay (Tox21) are Potency and outcome values, retold here.

A short description of test [1]: qHTS assay to identify small molecule agonists of the peroxisome proliferator-activated receptor delta (PPARd) signaling pathway - cell viability counter screen (AID 743211). Further: nearly all actives have a fitted effect of over 55% in size. The essentials:
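Tox21 library compounds, delivered in DMSO, were incubated 17 h with PPARd-bla HEK293H cells; cytotoxicity was taken from CellTiter-Glo luminescence read 30 min after reagent addition.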
In general terms: Quantitative high-throughput screening tests each substance at several concentrations.

Test [2] in a line: qHTS assay to identify small molecule antagonists of the peroxisome proliferator-activated receptor delta (PPARd) signaling pathway - cell viability counter screen (AID 743213). Further: nearly all actives have a fitted effect of over 50% in size. The essentials: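 PPARd-bla HEK293H cells (3000/well) got compound plus 300 nM L165041 agonist for 17 h at 37 C. Viability in the same wells came from CellTiter-Glo luminescence after 30 min at room temperature.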

Test [3] concerns the target Bile acid receptor (Homo sapiens) (UniProt Q96RI1). Nature of the test: qHTS assay to identify small molecule antagonists of the farnesoid-X-receptor (FXR) signaling pathway (AID 743217; active means well fitted inhibition curve with a large enough effect in the signal ratio in the repeat runs, not every such curve was filed as active; the % refers to the signal ratio). The essentials:
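Antagonist mode against 50 uM (final) chenodeoxycholic acid stimulation in FXR-bla HEK 293T cells, 16 h at 37 °C. Inhibition detected as reduced beta-lactamase activity via LiveBLAzer B/G FRET fluorescence after 2 h at room temperature.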

Test [4] is described as follows: qHTS assay to identify small molecule agonists of the farnesoid-X-receptor (FXR) signaling pathway - cell viability counter screen (AID 743218). Further: nearly all actives have a fitted effect of over 45% in size. The procedure, abridged: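 Cytotoxicity counter-screen run in parallel, same wells: FXR-UAS-bla HEK 293T cells dosed 16 h at 37 C, viability read by CellTiter-Glo luminescence after 30 min at room temperature.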
Test [5] concerns the target Bile acid receptor (Homo sapiens) (UniProt Q96RI1). Briefly: qHTS assay to identify small molecule agonists of the farnesoid-X-receptor (FXR) signaling pathway (AID 743220; active means well fitted activation curve with a large enough effect in the signal ratio in the repeat runs, not every such curve was filed as active; the % refers to the signal ratio). The essentials:
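Beta-lactamase reporter under UAS control in GeneBLAzer FXR HEK 293T cells (5000/well) measured with LiveBLAzer FRET substrate after 2 h at room temperature. Compound exposure lasted 16 h at 37C.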

The nature of test [6]: qHTS assay to identify small molecule antagonists of the farnesoid-X-receptor (FXR) signaling pathway - cell viability counter screen (AID 743221; active means well fitted cell-killing curve with a large enough effect in the repeat runs, not every such curve was filed as active; further: nearly all actives have a fitted effect of over 50% in size). The essentials:
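Cytotoxicity is taken from ATP luminescence (CellTiter-Glo, 30 min, room temperature) in FXR-bla HEK 293T cells previously incubated 16 h at 37 C with compound and chenodeoxycholic acid at 50 uM final.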

For test [7], the target named is Vitamin D3 receptor (Homo sapiens) (UniProt P11473). Briefly: qHTS assay to identify small molecule agonists of the vitamin D receptor (VDR) signaling pathway (AID 743222; calls by dose curve). The procedure, abridged: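 Quantitative HTS agonist-mode screen: compounds in DMSO were pin-transferred onto VDR-bla cells and incubated 16 h at 37C, 5% CO2. Reporter activity was detected with LiveBLAzer B/G FRET substrate after 2 h at room temperature.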
Chain of Vitamin D3 receptor (Homo sapiens) (P11473 whole entry, looked up): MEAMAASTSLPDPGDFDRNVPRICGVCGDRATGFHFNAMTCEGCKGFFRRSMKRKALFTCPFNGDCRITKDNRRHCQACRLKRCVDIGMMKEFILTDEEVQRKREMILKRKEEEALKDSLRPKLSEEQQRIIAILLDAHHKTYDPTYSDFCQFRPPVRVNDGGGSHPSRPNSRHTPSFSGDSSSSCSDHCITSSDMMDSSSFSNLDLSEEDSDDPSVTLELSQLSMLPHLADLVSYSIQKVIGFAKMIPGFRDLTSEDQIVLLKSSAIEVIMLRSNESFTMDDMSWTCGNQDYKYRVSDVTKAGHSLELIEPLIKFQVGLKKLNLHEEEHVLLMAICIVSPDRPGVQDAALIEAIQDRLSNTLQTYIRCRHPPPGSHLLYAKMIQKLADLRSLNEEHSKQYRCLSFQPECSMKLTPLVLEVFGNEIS

Test [8] shares this target. Briefly: qHTS assay to identify small molecule antagonists of the vitamin D receptor (VDR) signaling pathway (AID 743223; active means well fitted inhibition curve with a large enough effect in the signal ratio in the repeat runs, not every such curve was filed as active; the % refers to the signal ratio). The essentials: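 Quantitative HTS in VDR-bla reporter cells stimulated with 1alpha,25-dihydroxyvitamin D3, 3 nM final. Compound exposure 16 h, 37C, 5% CO2. Read-out: beta-lactamase FRET substrate fluorescence, 2 h RT.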
Test [9] can be described thus: qHTS assay to identify small molecule agonists of the vitamin D receptor (VDR) signaling pathway - cell viability counter screen (AID 743224). Further: series mostly up to about 63 µM; nearly all actives have a fitted effect of over 50% in size. The essentials: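 Viability is measured in the same wells as the VDR-bla reporter assay: after 16 h compound treatment and 2 h substrate loading, CellTiter-Glo is added and luminescence read 30 min later.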
Test [10] is described as follows: qHTS assay to identify small molecule agonists of the NFkB signaling pathway (AID 1159509; active means well fitted curve in the direction sought with a large enough effect in the signal ratio in the repeat runs, not every such curve was filed as active; the % refers to the signal ratio; further: series mostly up to about 61 µM). The procedure, abridged:
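NFkB-bla ME-180 cells carry a beta-lactamase reporter under an NF-kB response element. They were plated overnight, then exposed to compounds for 5 h at 37 C. Read-out is LiveBLAzer FRET after 1.5 hr at room temperature (405 nm excitation; 460/530 nm emission).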

A short description of test [11]: qHTS assay to identify small molecule agonists of the NFkB signaling pathway - cell viability counter screen (AID 1159515; calls by dose curve; further: series mostly up to about 61 µM; nearly all actives have a fitted effect of over 55% in size). The essentials: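 Multiplexed viability readout: after the 5 hr compound exposure and 1.5 hr FRET substrate step, CellTiter-Glo reagent went into the same NFkB-bla ME-180 wells; ATP luminescence was measured after 30 min at room temperature.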

Test [12] in a line: qHTS assay to identify small molecule agonists of the endoplasmic reticulum stress response signaling pathway (AID 1159516; active means well fitted activation curve with a large enough effect in the signal ratio in the repeat runs, not every such curve was filed as active; the % refers to the signal ratio; further: potency means the concentration at half of the fitted maximal effect). The procedure, abridged:
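Tox21 10K library screened in quantitative HTS format on ESRE-bla HeLa cells, a beta-lactamase reporter under ER stress response element control; 5 hr treatment, FRET read.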

Test [13] can be described thus: qHTS assay to identify small molecule antagonists of the retinoid-related orphan receptor gamma (ROR-gamma) signaling pathway - cell viability counter screen (AID 1159520). Further: nearly all actives have a fitted effect of over 50% in size. The essentials:
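Tet-on ROR gamma CHO cells were given compounds for 2 hr, then doxycycline hyclate at 1 uM final, and incubated 16 hr at 37 C. Viability was measured as ATP content by CellTiter-Glo luminescence.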

Test [14] deals with Nuclear receptor ROR-gamma (Homo sapiens) (UniProt P51449). Nature of the test: qHTS assay to identify small molecule antagonists of the retinoid-related orphan receptor gamma (ROR-gamma) signaling pathway (AID 1159521). The procedure, abridged: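 Inducible-expression reporter assay: doxycycline (1 uM final) switched on RORγ in CHO cells bearing a ROR response element-luciferase construct, with test compounds present from 2 h beforehand. Decreased luminescence after 16 h defined antagonist activity.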

A short description of test [15]: qHTS assay to identify small molecule agonists of the AP-1 signaling pathway - cell viability counter screen (AID 1159525; calls by dose curve; further: nearly all actives have a fitted effect of over 55% in size). The essentials: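 AP-1-bla ME-180 cells in Opti-MEM with 0.5% dialyzed FBS, compound exposure 5 h at 37 C in 15-point titration. Viability read in the same wells as ATP content by CellTiter-Glo luminescence, normalised to tetra-n-octylammonium bromide and DMSO controls.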

Test [16] is described as follows: qHTS assay to identify small molecule agonists of the AP-1 signaling pathway (AID 1159526; calls by dose curve).
Test [17] has as its target Peroxisome proliferator-activated receptor delta (Homo sapiens) (UniProt Q03181). Briefly: qHTS assay to identify small molecule agonists of the peroxisome proliferator-activated receptor delta (PPARd) signaling pathway (AID 743212; calls by dose curve). The procedure, abridged: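 GeneBLAzer UAS-bla HEK293H cells carrying a PPARδ construct were exposed to compounds at 37 °C. Beta-lactamase activity was read by FRET fluorescence after 2 h at room temperature with LiveBLAzer B/G substrate.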

The nature of test [18]: qHTS assay to identify small molecule antagonists of the vitamin D receptor (VDR) signaling pathway - cell viability counter screen (AID 743225). Further: nearly all actives have a fitted effect of over 50% in size. The procedure, abridged:
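Same-well multiplex: following 16 h treatment of HEK 293T cells carrying a UAS-driven beta-lactamase reporter with compound and agonist (3 nM final), and a 2 h FRET substrate step, CellTiter-Glo was added and luminescence read after 30 min.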

Test [19] concerns the target Peroxisome proliferator-activated receptor delta (Homo sapiens) (UniProt Q03181). Nature of the test: qHTS assay to identify small molecule antagonists of the peroxisome proliferator-activated receptor delta (PPARd) signaling pathway (AID 743215; active means well fitted inhibition curve with a large enough effect in the signal ratio in the repeat runs, not every such curve was filed as active; the % refers to the signal ratio;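 further: cells stimulated with agonist L165041 at 300 nM final during compound exposure; series mostly up to about 62 µM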). The procedure, abridged:
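Inhibition of L165041-driven (300 nM final) PPARd signaling is scored in HEK293H UAS-bla cells. Exposure lasts 17 h at 37 C; beta-lactamase activity is then read by FRET substrate fluorescence after 2 h at room temperature.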

Results filed as inconclusive are left out. Values without a mark were called inactive. The source made the active and inactive calls. Unless noted, the call rests on the fitted dose curve; in most records, active means well fitted curve in the direction sought with a large enough effect in the repeat runs; inconclusive means weak or mixed curves; inactive means no such curve, though single readings can be large; an effect the other way counts as inactive or inconclusive.

Chain of Peroxisome proliferator-activated receptor delta (Homo sapiens) (Q03181 whole entry, looked up): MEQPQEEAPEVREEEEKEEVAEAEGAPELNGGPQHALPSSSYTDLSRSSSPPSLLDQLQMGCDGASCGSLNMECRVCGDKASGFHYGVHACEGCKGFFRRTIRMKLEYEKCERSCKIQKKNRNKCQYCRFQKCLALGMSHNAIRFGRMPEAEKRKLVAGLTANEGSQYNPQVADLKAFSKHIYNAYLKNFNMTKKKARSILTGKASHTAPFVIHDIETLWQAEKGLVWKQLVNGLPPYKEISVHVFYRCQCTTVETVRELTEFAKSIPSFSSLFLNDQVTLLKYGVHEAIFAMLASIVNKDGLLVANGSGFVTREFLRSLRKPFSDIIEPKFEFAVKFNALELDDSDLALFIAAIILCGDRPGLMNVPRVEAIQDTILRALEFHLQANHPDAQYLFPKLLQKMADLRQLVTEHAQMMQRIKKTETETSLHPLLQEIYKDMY
Chain of Bile acid receptor (Homo sapiens) (Q96RI1 whole entry, looked up): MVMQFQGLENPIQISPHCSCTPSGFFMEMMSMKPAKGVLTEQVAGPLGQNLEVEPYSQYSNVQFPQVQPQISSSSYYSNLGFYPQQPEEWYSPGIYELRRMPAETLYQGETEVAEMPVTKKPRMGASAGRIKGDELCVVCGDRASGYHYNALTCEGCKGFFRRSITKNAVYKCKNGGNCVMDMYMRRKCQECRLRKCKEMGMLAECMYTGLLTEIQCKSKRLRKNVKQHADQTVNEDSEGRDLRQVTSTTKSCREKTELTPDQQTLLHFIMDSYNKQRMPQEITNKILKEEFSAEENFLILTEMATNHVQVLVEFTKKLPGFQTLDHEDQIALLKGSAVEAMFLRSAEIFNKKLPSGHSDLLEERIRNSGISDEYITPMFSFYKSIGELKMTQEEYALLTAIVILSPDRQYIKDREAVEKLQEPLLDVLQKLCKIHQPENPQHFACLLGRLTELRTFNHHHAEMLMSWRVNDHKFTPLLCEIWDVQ

With `C=C(C)C(=O)OCCC(F)(F)C(F)(F)C(F)(F)C(F)(F)C(F)(F)C(F)(F)F`, the Potency result in test [1], in test [2], in [4], in test [5], in [6] and in test [9] was “inactive” throughout. In addition, the Potency entry in [11], in test [12], in test [13], in test [14] and in test [15] was “inactive” in each case. Besides, the outcome in [3], in [7], in test [8], in test [10] and in [16] was inactive.
Regarding `O=C(CCS)OCC(COC(=O)CCS)(COC(=O)CCS)COC(=O)CCS`, the Potency result in test [1], in [4], in test [5], in [9], in test [18] and in [11] was “inactive” throughout. Moreover, the Potency entry in test [13], in test [14] and in [15] was “inactive” each time. Besides, the compound was classed as inactive in test [17], in [3], in test [7], in [8], in [10] and in test [16]. Besides, the Potency in [12] was 8.71 µM (active).
As to `CC(C)(O)c1coc(S(=O)(=O)NC(=O)Nc2c3c(cc4c2CCC4)CCC3)c1`, the Potency result in test [1], in [2], in [4], in [5], in test [9] and in test [18] was “inactive” each time. For the same compound, the Potency entry in test [11], in test [12], in [13], in [14] and in test [15] was “inactive” each time. The call in [3], in test [7], in test [8], in test [10] and in test [16] was inactive.
Regarding `CC1CCCO1` (stereo unspecified), the Potency entry in test [1], in [4], in test [6], in test [11], in test [12] and in test [13] was “inactive” in each case. For the same compound, the Potency result in [14] and in test [15] was “inactive” each time. Besides, the compound was classed as inactive in test [17], in test [7], in test [8], in [10] and in test [16].
Consider `CNCc1ccc(NC(=O)c2c[nH]c3c2C(=O)CCC3)cc1`, for which the Potency entry in test [1], in [4], in test [6], in test [9], in [18] and in test [11] was “inactive” in each case. The Potency result in test [12], in [13], in test [14] and in test [15] was “inactive” in each case. Besides, the outcome in test [17], in [7], in [8], in test [10] and in test [16] was inactive.
Consider `CC(=O)C(=O)CC(C)C`, for which the Potency entry in [1], in [2], in test [19], in test [4], in test [9] and in test [11] was “inactive” each time. Moreover, the Potency entry in test [12], in test [13], in test [14] and in [15] was “inactive” each time. Also, the compound was called inactive in [17], in test [7], in test [8], in test [10] and in [16].
`CCOC(=O)C(C)O` (stereo unspecified): the Potency entry in test [1], in test [2], in test [19], in [4], in test [5] and in test [6] was “inactive” each time. Further, the Potency entry in test [9], in test [18], in test [11], in test [12], in test [13] and in [14] was “inactive” each time. For the same compound, in [15], the Potency entry was “inactive”. Further, the outcome in test [17], in [3], in [7], in test [10] and in [16] was inactive.
Take `CC(C)COC(=O)COc1cc(Cl)c(Cl)cc1Cl`: the Potency entry in test [1], in test [4], in [6], in test [18], in test [11] and in test [12] was “inactive” each time. Also, the Potency result in test [13], in test [14] and in [15] was “inactive” throughout. In addition, the result in test [17], in test [10] and in test [16] was inactive.
Regarding `CCCCCCCCCCCC(=O)OCC(O)CO` (stereo unspecified), the Potency result in test [4], in test [6], in test [11], in test [12], in test [13] and in test [14] was “inactive” each time. For the same compound, the Potency result in test [15] was “inactive”. The result in test [8], in test [10] and in [16] was inactive.
